The values that follow come from PMC7862700, “An all-to-all approach to the identification of sequence-specific readers for epigenetic DNA modifications on cytosine”.

Test in all cases: DAPPL (digital affinity profiling via proximity ligation, sequencing); 10 mM Tris-HCl pH 7.5, 50 mM NaCl, 1 mM DTT, 4% glycerol, room temperature, 30 min; GST-TFs on glutathione beads, 16-mer random dsDNA library, 0.1% formaldehyde crosslink after washing; high values mean tight binding
The target in one assay is T1, FLI1 (Homo sapiens, UniProt Q01543 1-452).
T1 sequence: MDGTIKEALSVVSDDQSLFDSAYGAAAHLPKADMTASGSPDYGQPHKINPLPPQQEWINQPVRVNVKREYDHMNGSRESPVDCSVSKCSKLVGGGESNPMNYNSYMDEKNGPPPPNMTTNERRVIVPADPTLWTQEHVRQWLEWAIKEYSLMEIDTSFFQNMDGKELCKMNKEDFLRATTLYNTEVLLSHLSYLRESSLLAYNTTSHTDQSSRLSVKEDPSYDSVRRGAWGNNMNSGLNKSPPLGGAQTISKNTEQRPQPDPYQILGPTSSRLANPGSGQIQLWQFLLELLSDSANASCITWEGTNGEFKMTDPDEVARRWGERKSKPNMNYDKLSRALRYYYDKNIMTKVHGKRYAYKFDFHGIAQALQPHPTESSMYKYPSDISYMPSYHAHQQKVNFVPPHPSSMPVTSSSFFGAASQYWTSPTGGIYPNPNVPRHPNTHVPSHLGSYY
As to conditions: protein: recombinant; tags: N-terminal GST; dsDNA, one strand shown. The method, boiled down:
(§1)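 The binding signal reported is, for every hexamer, its read frequency for a factor over its read frequency for the tag-only sample. Reads came from pools of yeast-expressed, GST-fused human transcription factors on glutathione beads, barcoded with DNA and mixed with that sample, which were incubated with 200 nmole of a random double-stranded 16-mer DNA library in Tris/NaCl/DTT/glycerol buffer at room temperature for 30 min. After washing, the pools were crosslinked with 0.1% formaldehyde, proximity-ligated with BsaI/T4 ligase for 1 h at 37 °C, PCR-amplified and sequenced on an Illumina NextSeq500.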

For the next assay, the target named is T2, ELK1 (Homo sapiens, UniProt P19419 1-428).
T2 sequence: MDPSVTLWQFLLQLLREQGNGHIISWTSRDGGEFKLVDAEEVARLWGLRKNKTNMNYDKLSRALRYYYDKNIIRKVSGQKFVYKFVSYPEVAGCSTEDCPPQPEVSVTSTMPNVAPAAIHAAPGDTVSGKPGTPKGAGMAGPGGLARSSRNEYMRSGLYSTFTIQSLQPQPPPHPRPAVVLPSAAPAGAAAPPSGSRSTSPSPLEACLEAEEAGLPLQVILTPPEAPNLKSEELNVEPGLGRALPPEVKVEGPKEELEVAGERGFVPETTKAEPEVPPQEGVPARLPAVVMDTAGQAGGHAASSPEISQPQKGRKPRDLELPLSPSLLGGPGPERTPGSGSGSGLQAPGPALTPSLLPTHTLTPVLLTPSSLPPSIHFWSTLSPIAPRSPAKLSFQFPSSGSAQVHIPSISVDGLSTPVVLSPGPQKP
The following applies: protein: recombinant; tags: N-terminal GST; dsDNA, one strand shown. An outline of the steps:
as §1

The next assay addresses T3, GABPA (Homo sapiens, UniProt Q06546 1-454).
T3 sequence: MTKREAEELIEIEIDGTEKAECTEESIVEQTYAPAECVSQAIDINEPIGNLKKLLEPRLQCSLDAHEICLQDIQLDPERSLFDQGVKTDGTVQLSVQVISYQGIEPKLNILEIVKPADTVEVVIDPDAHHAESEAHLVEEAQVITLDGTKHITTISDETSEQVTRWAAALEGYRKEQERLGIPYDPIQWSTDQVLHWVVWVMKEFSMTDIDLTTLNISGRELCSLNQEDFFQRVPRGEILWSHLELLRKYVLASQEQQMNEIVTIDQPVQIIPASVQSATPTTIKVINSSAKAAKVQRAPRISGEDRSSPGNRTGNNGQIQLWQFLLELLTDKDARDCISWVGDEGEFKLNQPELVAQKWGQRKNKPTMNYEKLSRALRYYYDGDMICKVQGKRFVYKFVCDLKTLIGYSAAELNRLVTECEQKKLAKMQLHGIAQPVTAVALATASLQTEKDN
The following applies: protein: recombinant; tags: N-terminal GST; dsDNA, one strand shown. The method, boiled down:
as §1

The target of another assay is T4, ERG (Homo sapiens, UniProt P11308 1-479).
T4 sequence: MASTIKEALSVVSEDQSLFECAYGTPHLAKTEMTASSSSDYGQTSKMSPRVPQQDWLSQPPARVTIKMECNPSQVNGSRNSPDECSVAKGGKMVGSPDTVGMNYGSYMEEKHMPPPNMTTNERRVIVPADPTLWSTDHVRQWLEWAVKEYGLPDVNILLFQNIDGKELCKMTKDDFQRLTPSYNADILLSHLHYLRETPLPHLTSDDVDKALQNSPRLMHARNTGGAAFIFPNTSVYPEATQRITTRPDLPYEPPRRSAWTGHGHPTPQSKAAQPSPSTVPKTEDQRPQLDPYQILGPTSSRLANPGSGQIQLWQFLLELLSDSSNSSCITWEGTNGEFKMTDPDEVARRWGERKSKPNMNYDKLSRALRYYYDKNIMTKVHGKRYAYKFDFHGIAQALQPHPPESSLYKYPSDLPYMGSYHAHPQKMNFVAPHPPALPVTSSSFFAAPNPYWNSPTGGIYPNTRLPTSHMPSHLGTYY
The following applies: protein: recombinant; tags: N-terminal GST; dsDNA, one strand shown. The method, boiled down:
as §1

For the next assay, the target named is ELF1 (Homo sapiens, UniProt P32519 1-619). As to conditions: protein: recombinant; tags: N-terminal GST; dsDNA, one strand shown. An outline of the steps: as §1
ELF1, sequence (P32519 whole entry): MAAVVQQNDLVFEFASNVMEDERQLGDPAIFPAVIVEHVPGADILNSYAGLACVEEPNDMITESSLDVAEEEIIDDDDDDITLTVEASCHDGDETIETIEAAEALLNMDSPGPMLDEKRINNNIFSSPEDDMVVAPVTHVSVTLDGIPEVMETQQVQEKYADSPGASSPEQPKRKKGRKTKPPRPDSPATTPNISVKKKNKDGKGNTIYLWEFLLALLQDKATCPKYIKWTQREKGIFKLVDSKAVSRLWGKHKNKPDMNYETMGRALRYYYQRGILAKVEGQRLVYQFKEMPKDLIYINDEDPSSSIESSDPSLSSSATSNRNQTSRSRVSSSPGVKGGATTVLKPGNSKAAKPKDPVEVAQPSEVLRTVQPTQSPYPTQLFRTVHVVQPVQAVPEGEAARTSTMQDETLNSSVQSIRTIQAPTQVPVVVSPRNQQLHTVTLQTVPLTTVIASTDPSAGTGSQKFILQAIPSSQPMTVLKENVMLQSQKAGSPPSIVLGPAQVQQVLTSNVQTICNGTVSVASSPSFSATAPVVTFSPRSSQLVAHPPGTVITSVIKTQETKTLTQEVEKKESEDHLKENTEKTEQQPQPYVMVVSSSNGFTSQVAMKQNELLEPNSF
In the next assay the target is T5, EHF (Homo sapiens, UniProt Q9NZC4 1-300).
T5 sequence: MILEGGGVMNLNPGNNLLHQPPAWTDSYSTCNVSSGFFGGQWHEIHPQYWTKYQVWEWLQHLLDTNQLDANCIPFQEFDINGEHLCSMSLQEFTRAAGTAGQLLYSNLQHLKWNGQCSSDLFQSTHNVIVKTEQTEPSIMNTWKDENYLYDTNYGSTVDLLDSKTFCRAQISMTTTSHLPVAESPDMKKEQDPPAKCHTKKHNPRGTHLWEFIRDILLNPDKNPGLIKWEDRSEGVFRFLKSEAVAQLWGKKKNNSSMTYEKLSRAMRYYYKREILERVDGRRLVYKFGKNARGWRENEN
The following applies: protein: recombinant; tags: N-terminal GST; dsDNA, one strand shown. An outline of the steps: as §1

A further assay addresses SPIB (Homo sapiens, UniProt Q01892 1-262). The following applies: protein: recombinant; tags: N-terminal GST; dsDNA, one strand shown. An outline of the steps:
as §1

A further assay has as its target T6, ELK3 (Homo sapiens, UniProt P41970 1-407).
T6 sequence: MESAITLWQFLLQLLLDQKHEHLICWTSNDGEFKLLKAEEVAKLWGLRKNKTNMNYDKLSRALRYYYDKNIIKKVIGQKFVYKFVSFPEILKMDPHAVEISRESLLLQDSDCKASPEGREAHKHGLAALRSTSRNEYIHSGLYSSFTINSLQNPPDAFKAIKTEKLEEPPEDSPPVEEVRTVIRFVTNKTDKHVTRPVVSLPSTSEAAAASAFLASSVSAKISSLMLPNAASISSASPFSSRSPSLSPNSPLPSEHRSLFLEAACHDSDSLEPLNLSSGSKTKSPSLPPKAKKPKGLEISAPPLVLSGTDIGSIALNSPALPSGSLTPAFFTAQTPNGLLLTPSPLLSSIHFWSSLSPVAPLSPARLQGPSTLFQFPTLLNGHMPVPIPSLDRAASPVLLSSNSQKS
The following applies: protein: recombinant; tags: N-terminal GST; dsDNA, one strand shown. An outline of the steps: as §1

A further assay concerns the target T7, FEV (Homo sapiens, UniProt Q99581 1-238).
T7 sequence: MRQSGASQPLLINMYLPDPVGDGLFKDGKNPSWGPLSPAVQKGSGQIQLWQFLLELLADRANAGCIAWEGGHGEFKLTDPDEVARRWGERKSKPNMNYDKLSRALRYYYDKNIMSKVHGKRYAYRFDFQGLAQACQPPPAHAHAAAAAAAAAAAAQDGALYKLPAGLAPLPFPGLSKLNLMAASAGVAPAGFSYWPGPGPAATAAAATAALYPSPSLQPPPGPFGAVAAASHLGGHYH
The following applies: protein: recombinant; tags: N-terminal GST; dsDNA, one strand shown. The method, boiled down: as §1

For a further assay, the target named is ETV5 (Homo sapiens, UniProt P41161 1-510). The following applies: protein: recombinant; tags: N-terminal GST; dsDNA, one strand shown. The method, boiled down:
as §1

The next assay has as its target HSF1 (Homo sapiens, UniProt Q00613 1-529). As to conditions: protein: recombinant; tags: N-terminal GST; chain copies: 3; dsDNA, one strand shown. An outline of the steps:
as §1

Another assay addresses T8, SPIC (Homo sapiens, UniProt Q8N5J4 1-248).
T8 sequence: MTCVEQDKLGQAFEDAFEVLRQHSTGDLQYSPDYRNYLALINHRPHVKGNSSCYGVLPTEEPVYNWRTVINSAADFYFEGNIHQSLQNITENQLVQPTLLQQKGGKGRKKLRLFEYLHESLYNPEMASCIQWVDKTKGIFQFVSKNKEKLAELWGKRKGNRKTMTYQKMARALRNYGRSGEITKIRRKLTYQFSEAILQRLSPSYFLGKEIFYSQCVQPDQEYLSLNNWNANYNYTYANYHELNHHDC
The following applies: protein: recombinant; tags: N-terminal GST; dsDNA, one strand shown. An outline of the steps:
as §1

The target of a further assay is ELF4 (Homo sapiens, UniProt Q99607 1-663). The following applies: protein: recombinant; tags: N-terminal GST; dsDNA, one strand shown. The method, boiled down: as §1
ELF4, sequence (Q99607 whole entry): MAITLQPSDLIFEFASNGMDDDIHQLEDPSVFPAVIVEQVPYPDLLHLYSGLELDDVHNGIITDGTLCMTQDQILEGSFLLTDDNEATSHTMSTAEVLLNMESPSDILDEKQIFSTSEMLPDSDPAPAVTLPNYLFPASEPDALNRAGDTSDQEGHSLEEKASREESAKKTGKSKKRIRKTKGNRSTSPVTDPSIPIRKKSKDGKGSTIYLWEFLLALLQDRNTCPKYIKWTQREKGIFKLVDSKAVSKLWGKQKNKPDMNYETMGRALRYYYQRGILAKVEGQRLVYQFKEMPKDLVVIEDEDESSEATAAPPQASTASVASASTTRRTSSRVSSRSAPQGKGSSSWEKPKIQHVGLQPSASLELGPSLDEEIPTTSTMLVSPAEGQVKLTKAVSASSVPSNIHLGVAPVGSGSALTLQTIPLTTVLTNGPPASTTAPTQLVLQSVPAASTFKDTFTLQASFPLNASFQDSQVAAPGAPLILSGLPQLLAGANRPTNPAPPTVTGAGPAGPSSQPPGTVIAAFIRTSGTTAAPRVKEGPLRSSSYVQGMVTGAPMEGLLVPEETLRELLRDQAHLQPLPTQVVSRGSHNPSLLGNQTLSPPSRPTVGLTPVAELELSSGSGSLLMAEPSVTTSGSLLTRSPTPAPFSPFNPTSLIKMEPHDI
The target of another assay is T9, ELK4 (Homo sapiens, UniProt P28324-2 1-405).
T9 sequence: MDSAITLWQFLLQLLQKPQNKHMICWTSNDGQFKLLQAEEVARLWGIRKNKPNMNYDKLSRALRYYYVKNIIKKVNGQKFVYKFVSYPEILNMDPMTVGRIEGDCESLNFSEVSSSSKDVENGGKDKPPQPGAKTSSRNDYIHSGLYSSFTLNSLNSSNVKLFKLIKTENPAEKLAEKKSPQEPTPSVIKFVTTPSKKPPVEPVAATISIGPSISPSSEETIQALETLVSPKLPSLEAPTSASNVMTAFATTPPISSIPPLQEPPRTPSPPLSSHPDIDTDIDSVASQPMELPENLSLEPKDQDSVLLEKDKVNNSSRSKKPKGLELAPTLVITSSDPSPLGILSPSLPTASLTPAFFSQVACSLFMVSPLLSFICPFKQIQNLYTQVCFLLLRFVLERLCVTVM
As to conditions: protein: recombinant; tags: N-terminal GST; dsDNA, one strand shown. An outline of the steps: as §1

Another assay has as its target T10, ETV2 (Homo sapiens, UniProt O00321 1-342).
T10 sequence: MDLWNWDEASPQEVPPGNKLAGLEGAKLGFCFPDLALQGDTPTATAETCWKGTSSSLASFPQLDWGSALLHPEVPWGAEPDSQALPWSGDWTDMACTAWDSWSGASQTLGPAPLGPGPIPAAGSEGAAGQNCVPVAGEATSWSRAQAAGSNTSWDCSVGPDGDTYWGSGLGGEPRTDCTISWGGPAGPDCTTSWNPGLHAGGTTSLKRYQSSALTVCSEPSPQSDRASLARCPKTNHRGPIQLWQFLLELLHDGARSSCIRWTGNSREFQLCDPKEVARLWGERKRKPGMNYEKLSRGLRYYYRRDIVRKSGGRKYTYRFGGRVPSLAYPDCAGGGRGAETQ
As to conditions: protein: recombinant; tags: N-terminal GST; dsDNA, one strand shown. The method, boiled down: as §1

The next assay concerns the target T11, ELF3 (Homo sapiens, UniProt P78545 1-371).
T11 sequence: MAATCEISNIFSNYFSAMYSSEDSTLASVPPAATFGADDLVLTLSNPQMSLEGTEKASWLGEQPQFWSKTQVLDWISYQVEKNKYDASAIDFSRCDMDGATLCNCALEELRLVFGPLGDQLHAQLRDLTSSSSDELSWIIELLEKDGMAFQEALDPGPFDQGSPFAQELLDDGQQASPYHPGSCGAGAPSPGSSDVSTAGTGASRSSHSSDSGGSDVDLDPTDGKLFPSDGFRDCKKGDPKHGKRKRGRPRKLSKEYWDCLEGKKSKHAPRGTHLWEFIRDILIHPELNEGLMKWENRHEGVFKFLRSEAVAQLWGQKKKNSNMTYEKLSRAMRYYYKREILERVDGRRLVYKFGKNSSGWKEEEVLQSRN
The following applies: protein: recombinant; tags: N-terminal GST; dsDNA, one strand shown. An outline of the steps:
as §1

The target of the next assay is ETV1 (Homo sapiens, UniProt P50549 1-477). As to conditions: protein: recombinant; tags: N-terminal GST; dsDNA, one strand shown. The method, boiled down:
as §1

SPIB, sequence (Q01892 whole entry): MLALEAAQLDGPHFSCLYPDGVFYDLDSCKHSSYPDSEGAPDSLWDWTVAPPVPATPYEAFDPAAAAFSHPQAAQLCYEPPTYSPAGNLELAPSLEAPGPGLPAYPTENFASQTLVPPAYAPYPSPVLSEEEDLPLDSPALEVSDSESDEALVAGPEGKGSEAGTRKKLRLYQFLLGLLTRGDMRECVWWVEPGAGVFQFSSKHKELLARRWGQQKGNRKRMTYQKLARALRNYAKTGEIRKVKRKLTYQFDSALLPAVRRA
ETV1, sequence (P50549 whole entry): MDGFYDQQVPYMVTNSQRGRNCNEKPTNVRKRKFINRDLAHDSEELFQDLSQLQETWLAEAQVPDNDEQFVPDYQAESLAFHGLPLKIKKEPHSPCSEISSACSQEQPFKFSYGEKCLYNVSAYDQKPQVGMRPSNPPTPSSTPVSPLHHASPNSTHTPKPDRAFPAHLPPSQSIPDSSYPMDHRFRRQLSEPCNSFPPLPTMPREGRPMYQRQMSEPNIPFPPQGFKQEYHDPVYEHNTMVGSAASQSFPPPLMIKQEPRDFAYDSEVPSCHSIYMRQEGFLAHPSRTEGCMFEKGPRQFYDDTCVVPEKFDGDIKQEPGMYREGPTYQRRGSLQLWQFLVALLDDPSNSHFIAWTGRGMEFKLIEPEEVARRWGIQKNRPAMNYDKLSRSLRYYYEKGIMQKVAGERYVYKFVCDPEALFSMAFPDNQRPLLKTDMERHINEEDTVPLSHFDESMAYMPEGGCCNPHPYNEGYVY
ETV5, sequence (P41161 whole entry): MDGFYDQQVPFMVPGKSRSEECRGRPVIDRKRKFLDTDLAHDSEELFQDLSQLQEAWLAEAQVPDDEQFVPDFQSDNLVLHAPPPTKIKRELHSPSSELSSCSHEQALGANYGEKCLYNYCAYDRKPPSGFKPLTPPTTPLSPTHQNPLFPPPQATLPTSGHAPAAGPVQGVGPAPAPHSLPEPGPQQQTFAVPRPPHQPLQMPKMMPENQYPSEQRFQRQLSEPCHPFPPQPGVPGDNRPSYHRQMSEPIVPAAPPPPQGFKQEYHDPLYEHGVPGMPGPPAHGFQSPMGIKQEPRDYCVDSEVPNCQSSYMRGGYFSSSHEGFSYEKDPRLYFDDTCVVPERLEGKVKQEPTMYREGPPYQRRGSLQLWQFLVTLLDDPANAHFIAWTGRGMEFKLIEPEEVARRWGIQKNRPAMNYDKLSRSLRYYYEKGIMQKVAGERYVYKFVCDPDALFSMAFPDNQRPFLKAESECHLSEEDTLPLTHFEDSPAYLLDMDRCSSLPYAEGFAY
HSF1, sequence (Q00613 whole entry): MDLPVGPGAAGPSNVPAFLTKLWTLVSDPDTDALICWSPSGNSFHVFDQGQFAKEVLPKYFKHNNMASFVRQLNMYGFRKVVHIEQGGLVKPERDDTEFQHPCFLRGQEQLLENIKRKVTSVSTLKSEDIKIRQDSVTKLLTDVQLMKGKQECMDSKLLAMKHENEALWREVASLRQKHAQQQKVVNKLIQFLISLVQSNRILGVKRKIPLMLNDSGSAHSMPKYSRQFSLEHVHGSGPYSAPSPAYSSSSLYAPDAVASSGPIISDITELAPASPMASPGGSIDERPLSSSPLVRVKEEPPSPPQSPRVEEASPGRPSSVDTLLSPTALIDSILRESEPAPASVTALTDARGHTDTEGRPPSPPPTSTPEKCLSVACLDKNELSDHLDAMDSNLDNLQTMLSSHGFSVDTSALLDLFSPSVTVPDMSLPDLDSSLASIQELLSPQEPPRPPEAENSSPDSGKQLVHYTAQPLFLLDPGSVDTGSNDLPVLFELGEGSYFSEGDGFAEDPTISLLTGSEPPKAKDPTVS

With GCACGA, the binding signal was 1.14 fold enrichment (6-mer frequency, TF over GST control) with FLI1; 1.02 fold enrichment (6-mer frequency, TF over GST control) in the assay with ELK1; 1.23 fold enrichment (6-mer frequency, TF over GST control) with GABPA; 1.02 fold enrichment (6-mer frequency, TF over GST control) with ERG; 1.05 fold enrichment (6-mer frequency, TF over GST control) with ELF1; 1.09 fold enrichment (6-mer frequency, TF over GST control) with EHF. Further, the binding signal in the assay with SPIB is 1.08 fold enrichment (6-mer frequency, TF over GST control); with ELK3, 1 fold enrichment (6-mer frequency, TF over GST control); with FEV it was 1.09 fold enrichment (6-mer frequency, TF over GST control); with ETV5, 1.15 fold enrichment (6-mer frequency, TF over GST control); in the assay with HSF1, 1.04 fold enrichment (6-mer frequency, TF over GST control); with SPIC it was 1.18 fold enrichment (6-mer frequency, TF over GST control). Moreover, the binding signal is 1.1 fold enrichment (6-mer frequency, TF over GST control) with ELF4; 1.13 fold enrichment (6-mer frequency, TF over GST control) in the assay with ELK4; 1.31 fold enrichment (6-mer frequency, TF over GST control) with ETV2; 1.16 fold enrichment (6-mer frequency, TF over GST control) in the assay with ELF3; 1.05 fold enrichment (6-mer frequency, TF over GST control) in the assay with ETV1.
